# Unmarked numbers belong to inactive results. Inconclusive results are not listed. Entries that show only a call come without a potency. Calls of active or inactive are those of the source. Unless noted, the call rests on the fitted dose curve; in most records, active means well fitted curve in the direction sought with a large enough effect; inconclusive means small, poorly fitted or top-dose-only effect, or another doubt; inactive means no such curve, though single readings can be large; an effect the other way counts as inactive or inconclusive.
# Legend:
# [1] = molecular target: Cytochrome P450 3A4 (Homo sapiens) (UniProt P08684); assay: qHTS Assay for Activators of Cytochrome P450 3A4 (AID 885); further: nearly all actives have a fitted effect of over 65% in size; further: potency means the concentration at half of the fitted maximal effect
# Method in brief: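 20nM CYP3A4 + 25uM Luciferin-PPXE (=KM), 200mM KPO4; cpd 10 min RT; NADPH regen, 60 min RT; stop w/ detection buffer, 20 min; luminescence. Normalized to 57 uM ketoconazole.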
# [2] = molecular target: Cytochrome P450 2D6 (Homo sapiens) (UniProt P10635); assay: qHTS Assay for Inhibitors and Substrates of Cytochrome P450 2D6 (AID 891); further: nearly all actives have a fitted effect of over 60% in size; further: potency means the concentration at half of the fitted maximal effect;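 on activity change, negative = inhibition: luciferin methyl ether substrate demethylated by CYP2D6 with NADPH regeneration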
# Method in brief: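 Human CYP2D6 (5 nM) with 30 uM Luciferin-ME EGE (at Km) in 100 mM KPO4, compound preincubated 10 min, then NADPH regeneration system for 60 min at room temperature. Luciferin read by luminescence; normalized to 1.43 uM quinidine.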
# [3] = molecular target: Alpha-galactosidase (Coffea arabica) (UniProt Q42656); assay: Counterscreen for Glucocerebrosidase Inhibitors: qHTS Assay for Coffee Bean alpha-Galactosidase at pH 4.5 (AID 957); further: series mostly up to about 77 µM
# Method in brief: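 Coffee bean alpha-galactosidase 2 nM, substrate 4-MU-alpha-Gal 80 uM, pH 4.5 citrate/Tween-20, 20 min RT. Cpd titration 0.7 nM–77 uM. Stop pH 10, fluorescence 365/440 nm; Hill-equation AC50.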
# [4] = molecular target: Muscarinic acetylcholine receptor M1 (Rattus norvegicus) (UniProt P08482); assay: qHTS Assay for Antagonists of Acetylcholine Muscarinic M1 Receptor: Measurement of IP-One Response (AID 944); further: potency means the concentration at half of the fitted maximal effect; nearly all actives have a fitted effect of over 75% in size
# Method in brief: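 M1-CHO (rat), 2000 cells/well, overnight recovery; cpd 10 min; carbachol EC80 (200 nM), 30 min, HEPES buffer + 50 mM LiCl pH 7.4; IP-One HTRF, Ex 337, Em 620/665 nm.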
# [5] = molecular target: Alpha-galactosidase (Coffea arabica) (UniProt Q42656); assay: Counterscreen for Glucocerebrosidase Inhibitors: qHTS Assay for Coffee Bean alpha-Galactosidase at pH 5.9 (AID 998)
# Method in brief: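 Green coffee bean enzyme (2 nM final) was incubated with compounds (0.7 nM–77 uM) and 4-methylumbelliferyl alpha-D-galactopyranoside (80 uM) in citrate buffer pH 5.9, 20 min at room temperature. High-pH stop; fluorescence 365/440 nm; AC50 from Hill fits.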
# [6] = molecular target: Cytochrome P450 2C19 (Homo sapiens) (UniProt P33261); assay: qHTS Assay for Inhibitors and Substrates of Cytochrome P450 2C19 (AID 899); further: nearly all actives have a fitted effect of over 60% in size; further: potency means the concentration at half of the fitted maximal effect
# Method in brief: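 Human CYP2C19 (5nM) with Luciferin-H EGE at 10uM (its KM) in 50mM KPO4 was preincubated with compound for 10 min at 37C. NADPH regeneration started a 60 min 37C reaction. Luciferin was read by luminescence, normalized to 57uM ketoconazole.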
# [7] = Confirmation and Secondary Assay for Modulators of Hemoglobin Beta Chain Splicing at IVS2 654 locus (AID 910);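 further: per-well total GFP intensity by laser scanning cytometry after 2-day treatment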
# Method in brief: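 HeLa cells stably carrying EGFP interrupted by mutant beta-globin IVS2-654 intron (CMV-driven) were treated with compound for 2 days at 37C; corrected splicing was scored as total peak GFP intensity per well (488 nm excitation, 500-520 nm emission).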
# [8] = Confirmation and Secondary Assay for Modulators of Hemoglobin Beta Chain Splicing at IVS2 705 locus (AID 930);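 further: HeLa cells stably expressing the EGFP-705 splicing reporter; GFP fluorescence per well restored by corrected splicing of the IVS2-705 intron in EGFP; series mostly up to about 46 µM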
# Method in brief: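 Splice-correction reporter: EGFP cDNA split by beta-globin intron 2 bearing the 705 mutation, stably in HeLa. Compound incubation 2 days, 37C; fluorescent objects 5-250 µm summed per well.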
# [9] = qHTS Assay for Identification of Small Molecule Antagonists for NFkB Signaling Pathway (AID 895; active means well fitted inhibition curve with a large enough effect in the signal ratio, with a control signal flat, not every such curve was filed as active; the % refers to the signal ratio; further: potency means the concentration at half of the fitted maximal effect)
# Method in brief: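 NFkB-bla ME-180 cervical carcinoma cells with beta-lactamase reporter under NFkB response element; compounds added, then TNF alpha at 10 pM final (EC50), 5 h at 37 C. LiveBLAzer substrate 2 h, room temperature; emission 460/530 nm at 405 nm excitation.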
# [10] = molecular target: Muscarinic acetylcholine receptor M1 (Rattus norvegicus) (UniProt P08482); assay: qHTS Assay for Antagonists of Acetylcholine Muscarinic M1 Receptor: Kinetic Measurement of Intracellular Calcium Response (AID 943); further: potency means the concentration at half of the fitted maximal effect; nearly all actives have a fitted effect of over 75% in size
# Method in brief: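 Rat M1-CHO cells, 2000/well, overnight → Fluo-4 no-wash dye with probenecid, 1 h 37C → compound 10 min, room temp → basal read 6 s → carbachol EC80 (100 nM) → 4 min kinetic read; peak/basal.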
# Chain of Cytochrome P450 3A4 (Homo sapiens) (P08684 whole entry, looked up): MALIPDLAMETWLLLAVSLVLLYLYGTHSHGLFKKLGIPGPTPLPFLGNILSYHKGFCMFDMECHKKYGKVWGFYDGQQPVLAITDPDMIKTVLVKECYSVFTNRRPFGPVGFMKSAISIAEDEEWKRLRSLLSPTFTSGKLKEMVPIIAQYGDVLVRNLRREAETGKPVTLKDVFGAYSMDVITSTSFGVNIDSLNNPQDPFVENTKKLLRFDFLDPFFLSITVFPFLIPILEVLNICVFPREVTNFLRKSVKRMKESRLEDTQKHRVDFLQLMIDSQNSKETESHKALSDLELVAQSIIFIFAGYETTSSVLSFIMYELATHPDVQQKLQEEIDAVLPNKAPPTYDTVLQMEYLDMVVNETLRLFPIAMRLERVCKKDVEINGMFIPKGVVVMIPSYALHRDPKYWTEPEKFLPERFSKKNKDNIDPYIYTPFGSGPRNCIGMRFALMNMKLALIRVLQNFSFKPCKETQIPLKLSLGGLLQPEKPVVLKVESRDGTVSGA
# Chain of Cytochrome P450 2D6 (Homo sapiens) (P10635 whole entry, looked up): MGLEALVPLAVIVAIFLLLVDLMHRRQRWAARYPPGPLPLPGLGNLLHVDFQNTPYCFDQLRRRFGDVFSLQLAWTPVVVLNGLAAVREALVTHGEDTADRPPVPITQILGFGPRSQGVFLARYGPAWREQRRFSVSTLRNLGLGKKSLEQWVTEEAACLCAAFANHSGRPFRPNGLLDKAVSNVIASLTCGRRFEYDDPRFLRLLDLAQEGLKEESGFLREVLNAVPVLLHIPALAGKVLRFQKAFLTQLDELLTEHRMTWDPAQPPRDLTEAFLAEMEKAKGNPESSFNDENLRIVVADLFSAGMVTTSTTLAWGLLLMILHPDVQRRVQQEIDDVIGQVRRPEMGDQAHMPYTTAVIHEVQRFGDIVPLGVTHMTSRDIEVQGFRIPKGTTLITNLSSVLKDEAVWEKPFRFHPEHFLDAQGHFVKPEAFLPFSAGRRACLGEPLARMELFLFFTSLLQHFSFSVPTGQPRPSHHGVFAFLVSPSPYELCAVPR
# Chain of Cytochrome P450 2C19 (Homo sapiens) (P33261 whole entry, looked up): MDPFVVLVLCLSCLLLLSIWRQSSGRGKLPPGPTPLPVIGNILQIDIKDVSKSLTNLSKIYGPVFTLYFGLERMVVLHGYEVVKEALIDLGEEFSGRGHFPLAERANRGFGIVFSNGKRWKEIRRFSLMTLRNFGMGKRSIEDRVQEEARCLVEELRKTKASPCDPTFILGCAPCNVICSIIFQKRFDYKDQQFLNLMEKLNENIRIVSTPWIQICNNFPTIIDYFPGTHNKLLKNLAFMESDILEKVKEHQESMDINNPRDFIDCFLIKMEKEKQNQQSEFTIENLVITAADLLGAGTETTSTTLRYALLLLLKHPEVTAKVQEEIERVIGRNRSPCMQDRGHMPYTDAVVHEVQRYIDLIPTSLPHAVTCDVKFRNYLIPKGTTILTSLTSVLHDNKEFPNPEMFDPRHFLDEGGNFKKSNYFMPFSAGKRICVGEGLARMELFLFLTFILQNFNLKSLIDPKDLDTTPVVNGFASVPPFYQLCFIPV
# Chain of Alpha-galactosidase (Coffea arabica) (Q42656 whole entry, looked up): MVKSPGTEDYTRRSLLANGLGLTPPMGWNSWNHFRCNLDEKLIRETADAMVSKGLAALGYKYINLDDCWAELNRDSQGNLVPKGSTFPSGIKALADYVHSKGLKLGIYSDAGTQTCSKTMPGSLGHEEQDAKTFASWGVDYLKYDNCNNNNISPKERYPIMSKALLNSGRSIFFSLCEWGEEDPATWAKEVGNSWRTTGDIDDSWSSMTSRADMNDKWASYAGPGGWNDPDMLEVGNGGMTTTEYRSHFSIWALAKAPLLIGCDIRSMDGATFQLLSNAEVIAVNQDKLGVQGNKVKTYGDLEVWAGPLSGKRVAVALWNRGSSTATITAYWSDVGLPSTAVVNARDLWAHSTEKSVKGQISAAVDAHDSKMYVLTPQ
# Chain of Muscarinic acetylcholine receptor M1 (Rattus norvegicus) (P08482 whole entry, looked up): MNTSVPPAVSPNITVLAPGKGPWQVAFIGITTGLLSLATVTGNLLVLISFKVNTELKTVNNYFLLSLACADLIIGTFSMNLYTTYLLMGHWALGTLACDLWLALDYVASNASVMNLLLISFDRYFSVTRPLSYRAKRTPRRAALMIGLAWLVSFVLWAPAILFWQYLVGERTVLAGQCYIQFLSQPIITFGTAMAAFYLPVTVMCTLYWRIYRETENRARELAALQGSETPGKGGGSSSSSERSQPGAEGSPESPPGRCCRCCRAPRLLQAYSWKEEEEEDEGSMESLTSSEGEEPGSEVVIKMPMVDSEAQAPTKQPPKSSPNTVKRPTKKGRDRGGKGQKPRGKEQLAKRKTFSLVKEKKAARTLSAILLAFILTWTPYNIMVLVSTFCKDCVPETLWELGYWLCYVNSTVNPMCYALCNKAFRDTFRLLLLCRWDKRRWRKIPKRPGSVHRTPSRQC
compound,measurement,setting,value
CC(C)CC(N)C1(c2ccc(Cl)cc2)CCC1 (stereo not given),Potency,[1],inactive
C[C@@H](COc1ccccc1)N(CCCl)Cc1ccccc1,Potency,[2],1.58 µM (active)
same,outcome,[3],inactive
COC(=O)[C@H]1[C@@H](c2ccccc2)[C@@]2(c3ccccc3)Oc3ccccc3[C@@]1(O)[C@@H]2O,"activity change, positive = activation",[1],-40.9% [at 11.4 µM]
same,"activity change, negative = inhibition",[2],40.2% [at 11.4 µM]
Clc1ccc(C(c2ccc(Cl)cc2)n2cc[n+](C[C@@H](OCc3ccc(Cl)cc3Cl)c3ccc(Cl)cc3Cl)c2)cc1,Potency,[1],inactive
same,Potency,[2],0.0398 µM (active)
same,Potency,[4],14.1 µM (active)
same,outcome,[3],inactive
same,outcome,[5],inactive
CCN1CCC[C@@H](OC(=O)C(c2ccccc2)c2ccccc2)C1,Potency,[2],1.58 µM (active)
C[C@@]12CC[C@@H]3c4ccc(O)cc4C[C@H](CCCCCCCCCS(=O)CCCC(F)(F)C(F)(F)F)[C@H]3[C@@H]1CC[C@@H]2O (stereo not given in full),Potency,[1],inactive
C=C(CO)[C@H]1Cc2c(ccc3c2O[C@H]2COc4cc(OC)c(OC)cc4[C@@H]2C3=O)O1,Potency,[6],5.01 µM (active)
CC(=O)[C@@H]1CC[C@@H]2[C@@H]3CC=C4C[C@H](OS(=O)(=O)O)CC[C@@]4(C)[C@H]3CC[C@]21C,Potency,[1],inactive
same,outcome,[3],inactive
same,outcome,[5],inactive
C[C@@]12CC[C@@H]3[C@@H](CC[C@H]4C[C@@H](O)CC[C@]43C)[C@H]1CC[C@@H]2c1cc(C(F)(F)F)n[nH]1,Potency,[1],2.51 µM (active)
same,Potency,[6],2.51 µM (active)
CCN(CC)c1ccc2c(C)cc(=O)oc2c1,Potency,[1],inactive
C[C@@]12CC[C@@H]3[C@H](CCC4=CC(=O)CC[C@]43C)[C@@H]1CC[C@@H]2C(=O)Cn1cnc2c(=S)nc[nH]c21,Potency,[1],3.16 µM (active)
c1ccc2c(c1)-c1ccccc1C2N1CC2CCC(CC2)C1,Potency,[2],3.98 µM (active)
CC1(C)C2(Cl)C(Cl)C(Cl)C(Cl)(C(Cl)Cl)C1(Cl)C2Cl (stereo not given),Potency,[1],inactive
COc1cc2ccc(=O)oc2c2ccoc12,Potency,[1],inactive
same,Potency,[7],inactive
same,outcome,[8],inactive
CCC1=C(C[C@H]2NCCc3ccccc32)C[C@@H]2c3cc(OC)c(OC)cc3CCN2C1,Potency,[2],2.51 µM (active)
C[C@H](CCC(=O)O)[C@H]1CC[C@]2(C)[C@@H]3C(=O)C[C@H]4C(C)(C)[C@@H](O)CC[C@]4(C)[C@H]3C(=O)C[C@@]12C,"activity, negative = inhibition",[6],60.6% [at 11.4 µM]
COC(=O)[C@@H]1C[C@@]2(O)[C@H](O)[C@H](O)[C@H](O)C[C@H]2N1Cc1cccnc1,Potency,[1],inactive
CN1[C@H](CC(=O)c2ccccc2)CCC[C@H]1C[C@@H](O)c1ccccc1,Potency,[2],0.01 µM (active)
C[C@@H]1OC=C2[C@@H](O)[C@H]3O[C@H]3C(=O)[C@@]23[C@H]1[C@H]1C2=C([C@@H](O)[C@H]4O[C@@H]4C2=O)[C@@H]3O[C@@H]1C,"activity, negative = inhibition",[6],53.9% [at 11.4 µM]
CCCN1[C@@H]2C[C@@H](O)CC[C@@H]2C[C@H]1C(=O)OC,Potency,[1],inactive
COC(=O)NC/C=C\c1nc(CC/C=C\C(=O)O[C@H]2C[C@H]3CC(=O)O[C@@H](/C=C\CC(C)C)C[C@@H]4CC[C@H](C)[C@H](C[C@@H](OC)C[C@H](C2)O3)O4)co1,"activity change, positive = activation",[1],-81.2% [at 11.4 µM]
same,"activity, negative = inhibition",[6],68.9% [at 11.4 µM]
O=C(O)c1cc2c(cc1S(=O)(=O)O)[C@H]1[C@@H]([C@H]3[C@H]2[C@@]2(Cl)C(Cl)=C(Cl)[C@]3(Cl)C2(Cl)Cl)[C@]2(Cl)C(Cl)=C(Cl)[C@@]1(Cl)C2(Cl)Cl,"activity change, positive = activation",[1],-41.4% [at 11.4 µM]
CC(=O)[C@@H]1CC[C@@H]2[C@@H]3CCC4=CC(=O)CC[C@@]4(C)[C@H]3CC[C@]21C,Potency,[1],3.98 µM (active)
same,Potency,[6],7.94 µM (active)
O[C@@H]1[C@@H]2c3cc4c(cc3CN3CCC(=C[C@@H]1O)[C@H]23)OCO4,Potency,[2],3.98 µM (active)
C[C@]12CCC3c4ccc(OC(=O)c5ccccc5)cc4CCC3C1CCC2=O (stereo not given in full),Potency,[1],inactive
COC(=O)[C@]1(C)CC[C@@]2(C)CC[C@@]3(C)C4=CCc5c(cc(O)c(O)c5C)[C@]4(C)CC[C@@]3(C)C2C1 (stereo not given in full),Potency,[1],inactive
same,Potency,[7],inactive
same,outcome,[8],inactive
C[C@@]12CC[C@H]3[C@H](CC=C4C[C@@H](O)CC[C@@]43C)[C@@H]1CC[C@@H]2N(CCO)CCO,"activity, negative = inhibition",[6],79.2% [at 11.4 µM]
COC(=O)CCC(C)C1CCC2C3C(O)C[C@@H]4CC(O)CC[C@@]4(C)C3CC(O)[C@]12C (stereo not given in full),Potency,[1],inactive
O=C1OC(=O)[C@@H]2[C@@H]1[C@@H]1CC[C@H]2O1,Potency,[2],inactive
same,outcome,[3],inactive
CC(C)(C)c1ccc(OC(=O)Nc2ccc(O)c(C(=O)O)c2)cc1,"activity change, negative = inhibition",[2],22.6% [at 11.4 µM]
CN1[C@@H](CC(=O)c2ccccc2)CCC[C@@H]1C[C@@H](O)c1ccccc1,Potency,[9],12.6 µM [stimulated with 10 pM TNF alpha] (active)
same,Potency,[10],5.62 µM (active)
same,outcome,[3],inactive
same,outcome,[5],inactive
CC(C)CCC[C@@H](C)[C@@H]1CC[C@@H]2[C@H]3CC[C@H]4C[C@@H](N)CC[C@@]4(C)[C@@H]3CC[C@]21C,"activity change, negative = inhibition",[2],11% [at 11.4 µM]
same,"activity, negative = inhibition",[6],61.6% [at 11.4 µM]
CC1(C)C(=O)[C@@H]2OC2[C@@]2(C)C1CC(O)[C@]1(C)C2CC[C@@]2(C)C(c3ccoc3)OC(=O)C3OC312 (stereo not given in full),Potency,[1],inactive
same,Potency,[7],inactive
same,outcome,[8],inactive

# Source: PubChem BioAssay (NCATS)
